Laboratory results reported in PubChem BioAssay AID1159580 (chemical genetic matrix, 2015).
Out of some 5,500 compounds screened, about 2,000 (36%) were called active. Not shown: some 18% with an inconclusive outcome. The list shows a part of the results. A number with no mark means an inactive call. Cut-off read from the data, not from the text of the source: active = normalized growth mostly below about 0.91 (no sharp cut-off); inconclusive = no clear call, values can overlap the other calls; inactive = mostly above about 0.92.

Assay: chemical genetic growth profiling, strain panel (AID 1159580);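 note: tested at 20 µM; growth read once vehicle control cultures reached saturation at 30 °C; 1 = growth at the plate median or of vehicle wells; lower values mean less growth of the strain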
Conditions: S. cerevisiae deletion strains, growth OD

Compound: CCOP(=S)(OCC)SCn1c(=O)oc2cc(Cl)ccc21
- normalized growth (locus YAL013W, strain DEP1, active compounds read low): 1
- normalized growth (locus YAL021C, strain ccr4, active compounds read low): 0.957
- normalized growth (locus YAL026C, strain drs2, active compounds read low): 0.972
- normalized growth (locus YAL030W, strain snc1, active compounds read low): 0.947
- normalized growth (locus YBL061C, strain skt5, active compounds read low): 0.949
- normalized growth (locus YBR009C, strain hhf1, active compounds read low): 1.35 [resistant] (active)
- normalized growth (locus YBR021W, strain FUR4, active compounds read low): 0.998
- normalized growth (locus YBR023C, strain chs3, active compounds read low): 0.946
- normalized growth (locus YBR171W, strain sec66, active compounds read low): 0.922
- normalized growth (locus YBR229C, strain ROT2, active compounds read low): 0.997
- normalized growth (locus YBR231C, strain swc5, active compounds read low): 0.956
- normalized growth (locus YBR279W, strain paf1, active compounds read low): 0.977
- normalized growth (locus YCL011C, strain gbp2, active compounds read low): 0.961
- normalized growth (locus YCL016C, strain dcc1, active compounds read low): 0.955
- normalized growth (locus YCL029C, strain bik1, active compounds read low): 0.985
- normalized growth (locus YCL061C, strain MRC1, active compounds read low): 0.956
- normalized growth (locus YCL069W, strain vba3, active compounds read low): 0.968
- normalized growth (locus YCR088W, strain abp1, active compounds read low): 0.961
- normalized growth (locus YDL005C, strain med2, active compounds read low): 0.968
- normalized growth (locus YDL035C, strain GPR1, active compounds read low): 0.987
- normalized growth (locus YDL040C, strain nat1, active compounds read low): 0.961
- normalized growth (locus YDL074C, strain BRE1, active compounds read low): 0.928
- normalized growth (locus YDL101C, strain DUN1, active compounds read low): 1.01
- normalized growth (locus YDL134C, strain PPH21, active compounds read low): 0.991
- normalized growth (locus YDL185W, strain tfp1, active compounds read low): 1
- normalized growth (locus YDL192W, strain arf1, active compounds read low): 0.989
- normalized growth (locus YDR001C, strain nth1, active compounds read low): 0.96
- normalized growth (locus YDR069C, strain doa4, active compounds read low): 0.956
- normalized growth (locus YDR101C, strain arx1, active compounds read low): 0.992
- normalized growth (locus YDR137W, strain rgp1, active compounds read low): 0.81 (active)
- normalized growth (locus YDR150W, strain NUM1, active compounds read low): 0.995
- normalized growth (locus YDR159W, strain sac3, active compounds read low): 0.97
- normalized growth (locus YDR162C, strain NBP2, active compounds read low): 0.987
- normalized growth (locus YDR195W, strain ref2): 1.04
- normalized growth (locus YDR297W, strain sur2, active compounds read low): 0.943
- normalized growth (locus YDR318W, strain mcm21, active compounds read low): 0.993
- normalized growth (locus YDR334W, strain swr1, active compounds read low): 0.965
- normalized growth (locus YDR335W, strain msn5, active compounds read low): 0.974
- normalized growth (locus YDR388W, active compounds read low): 0.994
- normalized growth (locus YDR392W, strain spt3, active compounds read low): 0.872
- normalized growth (locus YDR502C, strain sam2, active compounds read low): 0.986
- normalized growth (locus YEL003W, strain gim4, active compounds read low): 0.961
- normalized growth (locus YEL037C, strain rad23, active compounds read low): 0.975
- normalized growth (locus YEL061C, strain CIN8 (second series), active compounds read low): 0.96
- normalized growth (locus YEL061C, strain CIN8, active compounds read low): 0.99
- normalized growth (locus YER015W, strain faa2, active compounds read low): 0.967
- normalized growth (locus YER016W, strain bim1, active compounds read low): 0.958
- normalized growth (locus YER110C, active compounds read low): 0.993
- normalized growth (locus YER111C, strain swi4, active compounds read low): 0.965
- normalized growth (locus YER155C, strain BEM2 (second series), active compounds read low): 0.952
- normalized growth (locus YER155C, strain BEM2, active compounds read low): 0.993
- normalized growth (locus YER167W, strain BCK2, active compounds read low): 1
- normalized growth (locus YFR010W, strain ubp6, active compounds read low): 0.979
- normalized growth (locus YGL078C, strain dbp3, active compounds read low): 0.984
- normalized growth (locus YGL086W, strain mad1, active compounds read low): 0.986
- normalized growth (locus YGL167C, strain pmr1, active compounds read low): 0.921
- normalized growth (locus YGL173C, strain kem1, active compounds read low): 0.943
- normalized growth (locus YGL227W, strain vid30, active compounds read low): 0.963
- normalized growth (locus YGL240W, strain doc1, active compounds read low): 0.935
- normalized growth (locus YGL248W, strain PDE1, active compounds read low): 0.985
- normalized growth (locus YGL253W, strain hxk2, active compounds read low): 0.961
- normalized growth (locus YGR078C, strain PAC10, active compounds read low): 0.994
- normalized growth (locus YGR135W, strain pre9, active compounds read low): 0.977
- normalized growth (locus YGR229C, strain SMI1, active compounds read low): 1.01
- normalized growth (locus YGR252W, strain gcn5, active compounds read low): 0.987
- normalized growth (locus YHR013C, strain ard1, active compounds read low): 1.01
- normalized growth (locus YHR027C, strain rpn1, active compounds read low): 0.959
- normalized growth (locus YHR030C, strain SLT2, active compounds read low): 0.984
- normalized growth (locus YHR079C, strain IRE1 (second series), active compounds read low): 0.996
- normalized growth (locus YHR094C, strain hxt1, active compounds read low): 0.994
- normalized growth (locus YHR129C, strain ARP1, active compounds read low): 0.986
- normalized growth (locus YHR142W, strain chs7, active compounds read low): 0.954
- normalized growth (locus YHR200W, strain rpn10, active compounds read low): 0.99
- normalized growth (locus YIL066C, strain RNR3, active compounds read low): 1.01
- normalized growth (locus YIL073C, strain SPO22, active compounds read low): 1.06
- normalized growth (locus YIL125W, strain kgd1, active compounds read low): 0.984
- normalized growth (locus YIR030C, strain dcg1, active compounds read low): 0.989
- normalized growth (locus YJL092W, strain hpr5, active compounds read low): 0.965
- normalized growth (locus YJL095W, strain BCK1 (second series), active compounds read low): 0.941
- normalized growth (locus YJL095W, strain BCK1, active compounds read low): 0.975
- normalized growth (locus YJL115W, strain asf1, active compounds read low): 0.969
- normalized growth (locus YJL129C, strain trk1, active compounds read low): 0.907
- normalized growth (locus YJL134W, strain LCB3, active compounds read low): 0.994
- normalized growth (locus YJL154C, strain vps35, active compounds read low): 0.972
- normalized growth (locus YJL164C, strain tpk1, active compounds read low): 0.943
- normalized growth (locus YJL166W, strain qcr8, active compounds read low): 0.942
- normalized growth (locus YJL168C, strain set2, active compounds read low): 0.991
- normalized growth (locus YJL187C, strain SWE1 (second series), active compounds read low): 1
- normalized growth (locus YJL187C, strain SWE1, active compounds read low): 0.95
